From PubChem BioAssay (NCI)
This is part of a sample that, as a whole, favours compounds with a hit. Of some 83,000 tested, about 20% had one in any assay.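 48-hour exposure, single concentration, 96-well plates; percent growth endpoint where 0 means no net growth. Active: below 10.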 Values without a mark were called inactive. Calls of active or inactive are those of the source.

Assays:
Experiment in all cases: NCI-60 one-dose screen, 48 h (100 = growth as untreated, 0 = no growth, -100 = all killed)
Conditions in all cases: 10 µM unless noted
[1] = test system: NCI-H23 lung
[2] = test system: NCI-H226 lung
[3] = test system: NCI-H322M lung
[4] = test system: HOP-62 NSCLC
[5] = test system: NCI-H460 lung
[6] = test system: NCI-H522 lung
[7] = test system: A549/ATCC NSCLC
[8] = test system: 786-0 renal
[9] = test system: COLO 205 colon
[10] = test system: DU-145 prostate
[11] = test system: K-562 leukemia
[12] = test system: MALME-3M melanoma
[13] = test system: MDA-MB-231 breast
[14] = test system: RXF 393 renal
[15] = test system: SF-268 CNS
[16] = test system: SF-295 CNS
[17] = test system: SF-539 CNS
[18] = test system: UACC-257 melanoma
[19] = test system: M14 melanoma
[20] = test system: HOP-92 NSCLC

SMILES	growth [1]	growth [2]	growth [3]	growth [4]	growth [5]	growth [6]	growth [7]	growth [8]	growth [9]	growth [10]	growth [11]	growth [12]	growth [13]	growth [14]	growth [15]	growth [16]	growth [17]	growth [18]	growth [19]	growth [20]
CCNC(=O)Oc1ccc(/C(=C(/C)c2ccc(OC)cc2)c2ccc(OCCN3CCCCCC3)cc2)cc1	52.8%	87.4%	80.9%	31.9%	16.7%	93.1%	54.4%	35.5%	-41.1% (active)	76%	2.3% (active)	-3.44% (active)	46.8%	12.3%	64%	-20.9% (active)	18.4%	-32.4% (active)	-73.3% (active)	–
Brc1cc(-c2cc(-c3ccc4c(c3)OC=CO4)[nH]n2)cs1	79.3%	92%	91.4%	84.7%	97.8%	81.3%	93.9%	106%	98.5%	95.9%	41.3%	64%	81.2%	93.7%	90.1%	79.1%	85.2%	101%	83.3%	–
COc1ccc(C(C)=C(c2ccc(OCCN3CCCCCC3)cc2)c2ccc(OCCN3CCCCCC3)cc2)cc1	-40.3% (active)	-46.1% (active)	-11.7% (active)	-52.4% (active)	-57.2% (active)	-52% (active)	-35.9% (active)	-93.9% (active)	-60.8% (active)	6.1% (active)	-32.5% (active)	-86.9% (active)	-60.5% (active)	-82.4% (active)	4.71% (active)	-86% (active)	-88.4% (active)	-65.5% (active)	-89.5% (active)	–
O=S(=O)(NCCCNc1nccc(-c2[nH]c(-c3ccccc3)nc2-c2ccc(F)c(O)c2)n1)c1cccc(F)c1	90.4%	96.7%	103%	116%	78%	87.5%	92.4%	101%	96.3%	100%	49.3%	-2.58% (active)	79.3%	100%	103%	85.2%	103%	23.4%	29.3%	–
COc1ccc(-c2cnc(NC(=O)CCCCCCNC(=O)C(O)(O)C(F)(F)F)s2)cc1	-9.04% (active)	5.81% (active)	8.73% (active)	1.79% (active)	0.915% (active)	-41.4% (active)	-12.5% (active)	14.9%	-70.8% (active)	-8.16% (active)	14.4%	11%	17%	-48% (active)	2% (active)	-44.2% (active)	12%	18.3%	14.4%	-25.4% (active)
Cc1cc(Br)ccc1-n1cc(C#N)c(N)c1C(=O)c1ccc(Br)cc1	92.7%	97.7%	104%	103%	113%	99.6%	105%	93.5%	118%	119%	119%	106%	93.6%	108%	114%	98.5%	97.4%	103%	89.4%	–
Cc1ccc2c(n1)C(=O)C(Cl)=C(Nc1ccc(C(F)(F)F)cc1)C2=O	68.5%	89.5%	107%	97.2%	101%	-18.8% (active)	102%	34%	16.7%	105%	7.13% (active)	-49.6% (active)	76.4%	-15.7% (active)	97.7%	112%	101%	35.6%	28.6%	–
COc1ccc(/C=N/NC(=O)c2c(N)nn(C)c2Nc2ccccc2)cc1	66.9%	51.6%	90%	38.8%	14.6%	19.3%	57.1%	58%	35.8%	76.3%	19.2%	44.7%	65.1%	37.3%	58.6%	9.85% (active)	40.2%	56.4%	13%	46.8%
C[C@H]1OCC2(CCN(c3cnc(C(=O)Nc4cc(F)cc5cccnc45)cn3)CC2)[C@H]1N	75.3%	80%	81.4%	84.1%	89.1%	31.6%	77.3%	60.1%	13.3%	78.2%	6.28% (active)	48.1%	31.6%	58.4%	72.2%	92.2%	68.4%	101%	71.2%	–
COc1cc(-c2nc(-c3ccccc3)[nH]c2-c2ccnc(NCCCNS(=O)(=O)c3cccc(F)c3)n2)ccc1F	101%	83.9%	102%	130%	94.2%	85.4%	87.1%	98.4%	93%	87.1%	63.6%	95.6%	94.3%	92.2%	89.1%	102%	98.6%	115%	93.3%	–
CC(C)(C)c1cc(NC(=O)Nc2ccc(-c3cn4c5c(sc4n3)CCc3c[nH]cc3-5)cc2)no1	13.9%	33.9%	47.6%	-28.1% (active)	4.38% (active)	32.4%	28.7%	-29.4% (active)	-17.2% (active)	32.6%	1.04% (active)	0.464% (active)	30.3%	-24.4% (active)	32.7%	-56.5% (active)	-4.46% (active)	32.3%	6.95% (active)	–
O=C(Nc1ccc(N=Cc2c(O)[nH]c3ccccc23)cc1)Nc1ccc(S(=O)(=O)Nc2ncccn2)cc1	27.1%	96.7%	114%	99%	104%	95%	101%	100%	125%	110%	98%	112%	107%	122%	109%	101%	105%	103%	104%	–
CNC(=O)c1cc(Oc2ccc3c(c2)sc2nc(-c4ccc(N(C)C)cc4)cn23)ccn1	35.5%	36.2%	48.1%	45.4%	8.23% (active)	3.82% (active)	23.4%	31%	8.9% (active)	20.2%	11.8%	57.5%	15.9%	13.9%	45.7%	8.54% (active)	-14% (active)	78.8%	19.1%	–
CC(Nc1ncnc2ccc(-c3cnc(N)nc3)cc12)c1ccccc1 (stereo unspecified)	50.3%	20.6%	2.74% (active)	31.2%	35.1%	11.9%	32.7%	23.7%	49.6%	25.1%	44.5%	28.9%	25.4%	-2.14% (active)	40.9%	29.6%	23.4%	77.2%	48.3%	–
CC(Nc1c(C#N)cnc2ccc(-c3cncc(-c4n[nH]c(=O)o4)c3)cc12)c1ccccc1 (stereo unspecified)	17.4%	2.2% (active)	-4.15% (active)	8.5% (active)	11.1%	-20% (active)	17.7%	9.83% (active)	-6.04% (active)	8.39% (active)	28.5%	-8.08% (active)	17.2%	-24% (active)	12.2%	-7.24% (active)	-12.8% (active)	34.2%	18.7%	–
O=C1[C@@H]2Cc3c([nH]c4ccccc34)[C@H](c3ccc(Br)cc3)N2C(=O)CN1C1CCN(Cc2c(Cl)cccc2Cl)CC1	91.7%	85.8%	95.1%	91.9%	97.5%	91.7%	93%	99.8%	105%	96.3%	74.2%	107%	89%	120%	81.3%	100%	105%	102%	92.8%	–
